Active and inactive are the calls of the source. Calls come from the whole dose curve; as a rule, active = well fitted activation curve with a large enough effect; inactive = flat fitted curve, though single readings scatter.
biological target: Pyruvate kinase PKM (Homo sapiens) (UniProt P14618); assay: qHTS for Activators of Human Muscle Isoform Pyruvate Kinase: Extended Characterization Using A Lactate Dehydrogenase (LDH) Assay; settings: purified hPK-M2, LDH-coupled NADH fluorescence kinetic
Text: Human pyruvate kinase muscle 2 (hPK-M2)enzyme was supplied as a highly purified (>95% pure) preparation from Harvard Medical School and a secondary assay was used to evaluate compounds. This assay couples the formation of pyruvate from hPK-M2 using lactate dehydrogenase (LDH) and NADH. The depletion of NADH is followed in a fluorescent-based kinetic assay that follows the formation of pyruvate to lactate, as catalyzed LDH (described by Hannaert et al., 2002)1 Pyruvate kinase substrates, PEP and ADP, were present in the assay at 0.1 mM and 4 mM respectively. In this kinetic assay initial rates were determined by following the fluorescence of NADH depletion. NIH Chemical Genomics Center [NCGC] NIH Molecular Libraries Probe Centers Network [MLPCN] MLPCN Grant: MH085679 Assay Submitter (PI): Matthew G. Vander Heiden, Harvard Medical School
Three uL of substrate mix (final concentration, 50 mM Tris-Cl pH 8.0, 200 mM KCl, 15 mM MgCl2, 0.1 mM PEP, 4.0 mM ADP, and 0.2 mM NADH) was dispensed into black-solid 1536 well plates. 23 nL of compounds were delivered by a pin tool and 1 uL of enzyme mix (final concentrations, 10 nM hPK-M2 and 1 uM of LDH) was added. Plates were immediately placed in ViewLux (Perkin Elmer) and NADH fluorescence was determined at 30 second exposure intervals for between 3 and 6 minutes. Data were normalized to the uninhibited and EC100 activation using known activators such as fructose-bis-phosphate.

Sequence of Pyruvate kinase PKM (Homo sapiens) (P14618 whole entry, looked up, canonical isoform): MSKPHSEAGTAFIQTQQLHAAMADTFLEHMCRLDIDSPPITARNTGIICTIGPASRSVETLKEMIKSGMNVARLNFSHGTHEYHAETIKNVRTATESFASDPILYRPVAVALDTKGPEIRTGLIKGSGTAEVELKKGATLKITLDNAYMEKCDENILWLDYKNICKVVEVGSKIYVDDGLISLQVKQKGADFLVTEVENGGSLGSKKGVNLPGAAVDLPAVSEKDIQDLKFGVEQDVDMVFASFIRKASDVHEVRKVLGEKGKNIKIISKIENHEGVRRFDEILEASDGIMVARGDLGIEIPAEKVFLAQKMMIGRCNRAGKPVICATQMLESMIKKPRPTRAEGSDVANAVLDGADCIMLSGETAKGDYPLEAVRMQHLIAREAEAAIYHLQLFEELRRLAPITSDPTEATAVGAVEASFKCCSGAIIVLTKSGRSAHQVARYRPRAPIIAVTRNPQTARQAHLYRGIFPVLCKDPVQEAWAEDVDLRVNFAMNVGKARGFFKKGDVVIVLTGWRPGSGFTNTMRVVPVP

Potency, active:
Cc1cc2c(s1)c1cnn(Cc3cc(F)ccc3F)c(=O)c1n2C 447 nM
Cc1cc2c(s1)c1cnn(Cc3cc(F)c(F)cc3F)c(=O)c1n2C 398 nM
Cc1cc2c(s1)c1cnn(Cc3ccc(F)cc3F)c(=O)c1n2C 224 nM
Cc1cc2c(s1)c1cnn(Cc3c(Cl)ccc(C)c3F)c(=O)c1n2C 562 nM
COc1cccc(Cn2ncc3c4sc(S(C)=O)cc4n(C)c3c2=O)c1 (stereo not given) 146 nM
